Reference: the supplement of paper PMC12350171
Counter-ions that a name gives are not always drawn. A number with no mark means an inactive call.

Columns and labels:
Details in all cases: 20 µM
[1] = tested on: Haemophilus parainfluenzae; assay: growth AUC normalised to DMSO control (fraction of control); higher = less growth inhibition, active = hit call of the paper
Summary of the method: (§1)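 Three biological replicates were carried out, with OD578 read hourly for 24 h. Before inoculation at a starting OD578 of 0.01, pathogens were passaged anaerobically twice; plates were pre-reduced mGAM containing 20 μM compound and 1% DMSO, sealed with breathable membranes, and the Haemophilus parainfluenzae medium carried added hemin and NAD. Area under each growth curve was calculated by the trapezoidal rule up to the exponential-to-stationary transition and normalised to DMSO controls on the same plate.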

[2] = tested on: Salmonella enterica typhimurium; assay: as above
Summary of the method: as §1

Shigella flexneri = assay: as above
Summary of the method: as §1

Vibrio cholerae = assay: as above
Summary of the method: as §1

[3] = tested on: Yersinia pseudotuberculosis; assay: as above
Summary of the method: as §1

P. vulgatus RND KO = assay: growth AUC normalised to DMSO control (median) (fraction of control); higher = less growth inhibition, active = hit call of the paper
Summary of the method: (§2)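 Anaerobic growth was tracked hourly at OD578 for 24 h in 96-well plates of mGAM seeded at OD578 0.01 with each approved-drug library compound at 20 μM and 1% DMSO. Strains had first been passaged twice overnight without oxygen. Three biological replicates were run. The reported median is the area under the curve, calculated by the trapezoidal rule on curves truncated at entry into stationary phase and normalised to vehicle wells on the same plate.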

P. vulgatus WT = assay: as above
Summary of the method: as §2

[4] = tested on: S. enterica typhimurium WT; assay: as above
Summary of the method: as §2

[5] = tested on: S. enterica typhimurium tolC KO; assay: as above
Summary of the method: as §2
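Wherever growth AUC normalised to DMSO control (median) is given: active when median AUC fell below 0.1.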

Structure (SMILES) | growth AUC normalised to DMSO control [1] | growth AUC normalised to DMSO control [2] | growth AUC normalised to DMSO control (Shigella flexneri) | growth AUC normalised to DMSO control (Vibrio cholerae) | growth AUC normalised to DMSO control [3] | growth AUC normalised to DMSO control (P. vulgatus RND KO) | growth AUC normalised to DMSO control (P. vulgatus WT) | growth AUC normalised to DMSO control [4] | growth AUC normalised to DMSO control [5]
Clc1cc(Cl)c(OCC#CI)cc1Cl [Haloprogin] | 0.992 | – | – | – | – | – | – | – | –
COC(=O)C1=C(C)NC(C)=C(C(=O)OC(C)C)C1c1cccc2nonc12 (configuration not stated) [Isradipine] | 1.02 | – | – | – | – | – | – | – | –
CCN(CC)CCOC(=O)C(Cc1cccc2ccccc12)CC1CCCO1 (configuration not stated) [Nafronyl oxalate] | 1.28 | – | – | – | – | – | – | – | –
C[C@@](Cc1ccc(O)c(O)c1)(NN)C(=O)O [Carbidopa] | 0.996 | – | – | – | – | – | – | – | –
COCCCOc1ccnc(C[S+]([O-])c2nc3ccccc3[nH]2)c1C (configuration not stated) [Rabeprazole sodium salt] | 0.985 | – | – | – | – | – | – | – | –
CN1CCC(OC(c2ccccc2)c2ccccc2)CC1 [Diphenylpyraline hydrochloride] | 0.996 | – | – | – | – | – | – | – | –
CC[C@H](C)[C@H]1O[C@]2(C=C[C@@H]1C)C[C@@H]1C[C@@H](C/C=C(\C)[C@@H](O[C@H]3C[C@H](OC)[C@@H](O[C@H]4C[C@H](OC)[C@@H](O)[C@H](C)O4)[C@H](C)O3)[C@@H](C)/C=C/C=C3\CO[C@@H]4[C@H](O)C(C)=C[C@@H](C(=O)O1)[C@]34O)O2.CO[C@H]1C[C@H](O[C@H]2[C@H](C)O[C@@H](O[C@@H]3/C(C)=C/C[C@@H]4C[C@@H](C[C@]5(C=C[C@H](C)[C@@H](C(C)C)O5)O4)OC(=O)[C@@H]4C=C(C)[C@@H](O)[C@H]5OC/C(=C\C=C\[C@@H]3C)[C@]54O)C[C@@H]2OC)O[C@@H](C)[C@@H]1O [Avermectin B1] | – | 1.02 | 1.03 | 1.02 | 1.01 | – | – | – | –
C[C@@H]1CC[C@H]2[C@@H](C)C(=O)O[C@@H]3O[C@@]4(C)CC[C@@H]1[C@]32OO4 [Artemisinin] | 0.986 | 0.988 | 1.01 | 0.987 | 0.957 | 1.02 | 1.04 | 0.996 | 0.998
CC(C)c1c(CN(C)C(C)Cc2ccccc2)n(C)n(-c2ccccc2)c1=O (configuration not stated) [Famprofazone] | 0.971 | 0.997 | 1.03 | 0.965 | 1 | 0.992 | 1 | 1.01 | 0.871
CCC1(C)CC(=O)NC(=O)C1 [Bemegride] | 1.02 | 1.02 | 1.01 | 1.05 | 1.01 | 1.03 | 1.08 | 1.02 | 1.01
CC(C)(N)Cc1ccccc1 [Phentermine hydrochloride] | 1.02 | 1.02 | 1.03 | 1.04 | 1.01 | 0.0617 (active) | 0.458 | 0.992 | 0.996
C[C@]12CC[C@H](O)C[C@@H]1CC[C@@H]1[C@@H]2CC[C@]2(C)C(=O)CC[C@@H]12 [Epiandrosterone] | 1 | 0.987 | 0.99 | 1.19 | 0.997 | 1 | 1.03 | 1 | 0.951
C[C@@H]1C[C@@H]([C@H](O)CC2CC(=O)NC(=O)C2)C(=O)[C@@H](C)C1 [Cycloheximide] | 1.03 | 1 | 1.04 | 1.01 | 0.999 | 1.01 | 1.01 | 0.999 | 0.999
COc1ccc(CCN2CCC(Nc3nc4ccccc4n3Cc3ccc(F)cc3)CC2)cc1 [Astemizole] | 1.02 | 1.05 | 0.997 | 0.934 | 1.02 | 1.01 | 0.986 | 1 | 0.962
C[C@H](N)[C@H](O)c1ccc(O)c(O)c1 [Levonordefrin] | 1.04 | 1.01 | 1 | 1 | 1.03 | 1.01 | 1.03 | 0.99 | 1
CC(C)C[C@H]1C(=O)N2CCC[C@H]2[C@]2(O)O[C@](NC(=O)[C@@H]3C=C4c5cccc6[nH]c(Br)c(c56)C[C@H]4N(C)C3)(C(C)C)C(=O)N12 [Bromocryptine mesylate] | 1 | 1 | 0.996 | 0.996 | 1.03 | 1.01 | 1.03 | 1.02 | 0.994
CC[C@@H](C(N)=O)N1CCCC1=O [Levetiracetam] | 1.04 | 1.01 | 1.03 | 1.05 | 1.01 | 1.01 | 1.03 | 1.01 | 1
C#C[C@]1(O)CC[C@H]2[C@@H]3CCC4=CC(=O)CC[C@]4(C)[C@H]3CC[C@@]21C [Ethisterone] | 1.02 | 1.01 | 1.02 | 1.02 | 1 | 1.05 | 1.04 | 1.02 | 0.998
O=c1[nH]c2ccccc2n1CCCN1CCC(n2c(=O)[nH]c3cc(Cl)ccc32)CC1 [Domperidone] | 1.02 | 1.01 | 0.985 | 1.03 | 1 | 1 | 1 | 1 | 0.979
C[N+]1([O-])[C@@H]2C[C@@H](OC(=O)[C@H](CO)c3ccccc3)C[C@H]1[C@@H]1O[C@@H]12 (some centres not stated) [Scopolamin-N-oxide hydrobromide] | 0.991 | 0.992 | 1.02 | 1.07 | 1.01 | 1.04 | 1.02 | 1.02 | 1.01
C#CCN(C)[C@H](C)Cc1ccccc1 [Selegiline hydrochloride] | 0.985 | 1.02 | 1.05 | 1.01 | 1.03 | 1.03 | 1.05 | 1 | 1.01
CCC1(c2cccc(O)c2)CCCCN(C)C1 (configuration not stated) [Meptazinol hydrochloride] | 0.961 | 0.983 | 0.948 | 0.974 | 0.994 | 0.993 | 0.982 | 0.998 | 1
CO[C@]12C[C@@H](COC(=O)c3cncc(Br)c3)CN(C)[C@@H]1Cc1cn(C)c3cccc2c13 [Nicergoline] | 1.03 | 1.01 | 1 | 0.996 | 1 | 0.933 | 0.948 | 1 | 0.942
CC(=O)O[C@H]1CC[C@@]2(C)C(=CC[C@@H]3[C@@H]2CC[C@]2(C)C(=O)CC[C@@H]32)C1 [Dehydroisoandosterone 3-acetate] | 0.989 | 0.995 | 0.966 | 0.988 | 1 | 0.976 | 0.952 | 0.991 | 0.903
C[C@]12CC[C@H]3[C@@H](CCC4=CC(=O)CC[C@@H]43)[C@@H]1CC[C@@H]2O [Nandrolone] | 1.99 | 0.995 | 0.981 | 0.967 | 0.981 | 0.999 | 1.03 | 1.01 | 0.981
C[C@]12CCC(=O)C=C1C=C[C@@H]1[C@@H]2CC[C@@]2(C)[C@H]1CC[C@@]2(O)CCC(=O)O [Canrenoic acid potassium salt] | 0.979 | 0.993 | 0.97 | 1.02 | 0.983 | 1.01 | 0.996 | 1.01 | 1
CCCC(C)(COC(N)=O)COC(=O)NC(C)C (configuration not stated) [Carisoprodol] | 0.843 | 1 | 0.977 | 0.948 | 1 | 1 | 1.02 | 1 | 0.979
CC(NC(C)(C)C)C(=O)c1cccc(Cl)c1 (configuration not stated) [Bupropion hydrochloride] | 1.01 | 1 | 1.05 | 1.05 | 1.01 | 1.03 | 1.03 | 0.996 | 1
CN(C)C(=O)Oc1cc(OC(=O)N(C)C)cc(C(O)CNC(C)(C)C)c1 (configuration not stated) [Bambuterol hydrochloride] | 0.992 | 1 | 0.997 | 1 | 1.02 | 1.05 | 1.02 | 1.01 | 1.01
C[C@]12CC[C@H](O)C[C@H]1CC[C@@H]1[C@@H]2CC[C@]2(C)[C@@H](C3=CC(=O)OC3)CC[C@]12O [Digitoxigenin] | 1 | 1 | 0.981 | 0.973 | 0.995 | 0.989 | 0.968 | 0.995 | 1
